S1P4 antag = antagonists of human S1P4 receptor | O95977 | inhibition, % at 4.98 µM | hit rate 0.26% among 220,000 | S1P4-expressing cells, antagonist mode, reporter read-out; in the data active = inhibition above about 29%;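 note: 0% = wells stimulated with agonist and 100% = vehicle wells without agonist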
PGE2 EP2 inh = EP2 receptor (human) inhibition; P43116; inhibition, % at 25 µM; C6 glioma cells expressing human EP2, cAMP TR-FRET; cells stimulated with saturating PGE2; hit rate 0.52% among 260,000;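 active = percent inhibition above 40 after rounding to a whole number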;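 note: rat C6 glioma host cells with rolipram phosphodiesterase inhibitor present; the protocol text gives 20 µM as final concentration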
Target sequence (P43116 whole entry, looked up): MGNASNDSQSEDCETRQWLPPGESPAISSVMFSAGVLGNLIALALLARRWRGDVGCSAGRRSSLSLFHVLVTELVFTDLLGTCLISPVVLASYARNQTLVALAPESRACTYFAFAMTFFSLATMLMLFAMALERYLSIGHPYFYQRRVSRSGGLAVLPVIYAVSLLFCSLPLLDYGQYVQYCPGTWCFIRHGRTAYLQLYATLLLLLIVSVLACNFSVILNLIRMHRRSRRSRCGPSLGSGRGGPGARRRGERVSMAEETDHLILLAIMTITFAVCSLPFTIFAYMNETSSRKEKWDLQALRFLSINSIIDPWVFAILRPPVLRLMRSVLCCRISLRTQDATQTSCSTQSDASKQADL
S1P4 agonist = agonists of human S1P4 receptor | S1P4-expressing cell line, agonist reporter assay | AID 1509 | activation, % at 4.98 µM | O95977 | hit rate 0.35% among 220,000; in the data active = activation above about 11%;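 note: 0% = DMSO vehicle and 100% = reference agonist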
S1P3 antag = S1P3 (human) receptor antagonism | Q99500 | CHO S1P3 NFAT-BLA reporter, FRET fluorescence, antagonist mode | inhibition, % at 4.98 µM | hit rate 0.27% among 170,000;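 active = inhibition above the plate cutoff, the mean inhibition of test wells on that plate plus 3 SD, cut at about 28% in these data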;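 note: cells challenged with S1P at its EC80 of 0.8 µM; blue over green emission ratio from cleaved BLA substrate after 4 h stimulation; 0% = S1P-stimulated wells and 100% = unstimulated DMSO-only wells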
EP2 mod = modulates human prostaglandin E2 receptor EP2 signaling; P43116; hit rate 0.83% among 260,000; induction, % at 25 µM; AID 940; EP2-expressing cells, cAMP HTRF FRET, PGE2 co-stimulation;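 active = compounds whose cAMP rise, as percent of the full-agonist control response, exceeds 60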;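 note: rat C6 glioma line stably carrying human EP2 under a CMV promoter; the protocol text gives 20 µM as final concentration; 100% = response of wells given 1 µM PGE2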
Pf gamet viab = kills late stage P. falciparum gametocytes; P. falciparum stage V gametocytes, ATP luminescence, 24 h; inhibition, % at 10.9 µM; hit rate 0.065% among 150,000;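 active = inhibition above the mean plus 3 SD of compounds within the control limits, set per campaign, cut at about 38% in these data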;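 note: 0% = DMSO wells and 100% = medium only without gametocytes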
EP2 cAMP induct = human EP2 receptor cAMP induction, negative in counter-screens; shares compounds with EP2 mod; C6 glioma EP2 cells, cAMP HTRF induction; plus low (about EC15) PGE2 agonist; calls only at 20 µM (by protocol); hit rate 47% among 1,300; AID 1080;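 active = cAMP induction above 50% in the main assay while under 30% in all four parallel counter assays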;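 note: rat C6 glioma cells stably expressing human EP2 receptor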
Numbers without * were called inactive; ! = not confirmed by another sample. Only some compounds are listed: those with a hit (about 1.9% of all), similar ones and a draw of the others.

For COc1ccc2c(-c3ccccc3)cc(N3CCOCC3)nc2c1 the results were S1P4 antag -7, PGE2 EP2 inh 12, S1P4 agonist 0, S1P3 antag 14, EP2 mod 77* and EP2 cAMP induct active.
Screening C/C(Cl)=C/Cn1c(SC(C)C)nc2c1c(=O)[nH]c(=O)n2C returned S1P4 antag -4, PGE2 EP2 inh 6, S1P4 agonist 0, S1P3 antag 7, EP2 mod 65* and EP2 cAMP induct inactive.
`CCCc1cc(=O)n2[nH]c(C)c(-c3ccc(F)cc3)c2n1` gave EP2 mod -15.
Screening CCOC(=O)C1CCN(c2c(C(=O)c3ccccc3)cnc3ccc(Cl)cc23)CC1 returned S1P4 antag -4, PGE2 EP2 inh 9, S1P4 agonist 0, S1P3 antag -17, EP2 mod 81* and EP2 cAMP induct active.
CCc1nn(CC(=O)NCCCN2CCCC(C)C2)c(=O)c2cc3occc3n12 (stereo not drawn) was read as EP2 mod 10.
`COc1ccc(OC)c(NS(=O)(=O)c2ccc3c(c2)oc(=O)n3C)c1` gave PGE2 EP2 inh 11 and EP2 mod 1.
Cc1cc2c(o1)c1cnn(CC(=O)N3CCOCC3)c(=O)c1n2C was read as EP2 mod 6.
CCC(C(=O)OC)n1cnc2sc(C(=O)Nc3ccccc3OC)c(C)c2c1=O (stereo not drawn) was read as PGE2 EP2 inh 4 and EP2 mod -22.
Screening C=CCCC1(C)C(=O)N(c2ccccc2)c2ccccc21 (stereo not drawn) returned S1P4 antag 0, PGE2 EP2 inh 5, S1P4 agonist 2, S1P3 antag 0, EP2 mod 77*, Pf gamet viab 15 and EP2 cAMP induct active.
Screening CCc1ccccc1NC(=S)N(Cc1ccco1)C(C)c1cccs1 (stereo not drawn) returned S1P4 antag 13, PGE2 EP2 inh 4, S1P4 agonist -1, S1P3 antag -29, EP2 mod 60, Pf gamet viab 7 and EP2 cAMP induct inactive.
`CCn1c2ccccc2c2cc([N+](=O)[O-])ccc21` gave S1P4 antag -3, PGE2 EP2 inh 4, S1P4 agonist 0, S1P3 antag 3, EP2 mod 77*, Pf gamet viab -7 and EP2 cAMP induct active.
Screening Clc1ccc(OCc2nn3c(-c4ccco4)nnc3s2)c(Cl)c1 returned S1P4 antag -11, PGE2 EP2 inh 6, S1P4 agonist 0, S1P3 antag 11, EP2 mod 5 and Pf gamet viab 14.
CC1CCN(c2ncccc2C(=O)N2CCCC2)CC1 was read as PGE2 EP2 inh 8 and EP2 mod 23.
`CN(/N=C/C=C/c1ccccc1)C1=NS(=O)(=O)c2ccccc21` gave S1P4 antag 5, PGE2 EP2 inh 3, S1P4 agonist 2, S1P3 antag -23, EP2 mod 82*, Pf gamet viab -6 and EP2 cAMP induct active.
`CCCCC(=O)Nc1sc2c(c1C(=O)OCC)CCC(C=O)=C2Cl` gave S1P4 antag 1, PGE2 EP2 inh 5, S1P4 agonist -1, EP2 mod 63* and EP2 cAMP induct active.
Screening Cc1ccc2[nH]c3c(=S)nc[nH]c3c2c1 returned S1P4 antag -22, PGE2 EP2 inh 12, S1P4 agonist 3, S1P3 antag -1, EP2 mod 88*, Pf gamet viab -12 and EP2 cAMP induct inactive.
For N#Cc1sc2nc(C3CC3)cc(-c3ccc(Cl)cc3)c2c1N the results were S1P4 antag 0, PGE2 EP2 inh 11, S1P4 agonist -1, S1P3 antag 12, EP2 mod 76*, Pf gamet viab 9 and EP2 cAMP induct inactive.
`CCCN(Cc1cc2cc(OC)ccc2[nH]c1=O)C(=O)c1ccc(C)cc1` gave PGE2 EP2 inh 11 and EP2 mod -41.
For CC(C)Oc1ccc(/C=C(/NC(=O)c2ccccc2)C(=O)NCCC(=O)O)cc1 the results were S1P4 antag -9, PGE2 EP2 inh 3, S1P4 agonist 0, S1P3 antag 3, EP2 mod 71*, Pf gamet viab 1 and EP2 cAMP induct inactive.
CC[C@H](C)C(=O)O[C@H]1C[C@@H](C)C=C2C=C[C@H](C)[C@H](CC[C@@H]3C[C@@H](O)CC(=O)O3)[C@H]21 was read as S1P4 antag -7, PGE2 EP2 inh 10, S1P4 agonist -2, S1P3 antag 1, EP2 mod 33 and EP2 cAMP induct inactive.
Screening CCc1cc2ccc(C)cc2nc1SCC(=O)N1CCOCC1 returned PGE2 EP2 inh 12 and EP2 mod -8.
`COc1ccc(C2C=C(c3ccc(F)cc3)Nc3nnnn32)cc1OC` (stereo not drawn) gave PGE2 EP2 inh 15 and EP2 mod -51.
For CC(=O)c1nnn(-c2ccc(F)cc2)c1NC1CCCC1 the results were PGE2 EP2 inh 5 and EP2 mod -52.
Cc1ccc(S(=O)(=O)c2c(C)cc(C)nc2N2CCCCC2)cc1 was read as S1P4 antag -1, PGE2 EP2 inh 8, S1P4 agonist -1, S1P3 antag -11, EP2 mod 70*, Pf gamet viab -19 and EP2 cAMP induct active.
Cc1cccnc1C1(O)CCN(CC(=O)NCc2ccco2)CC1 was read as EP2 mod -10.
`CCC1(C)Cc2ccccc2-c2nc3n(c(=O)c21)CCS3` (stereo not drawn) gave S1P4 antag 2, PGE2 EP2 inh 12, S1P4 agonist -1, S1P3 antag -8, EP2 mod 79* and EP2 cAMP induct active.
For CN(c1ccccc1)C1CCCCC1NS(=O)(=O)c1ccc(Cl)cc1 (stereo not drawn) the results were S1P4 antag -3, PGE2 EP2 inh 6, S1P4 agonist -1, S1P3 antag 0, EP2 mod 66*, Pf gamet viab 24 and EP2 cAMP induct active.
CC(C)n1c2ccccc2c2nnc(SCC(=O)Nc3ccccc3C(=O)O)nc21 was read as S1P4 antag -10, PGE2 EP2 inh 12, S1P4 agonist 0, S1P3 antag -23, EP2 mod 73*, Pf gamet viab 1 and EP2 cAMP induct inactive.
`N#Cc1c(-c2ccco2)nc(SCc2ccc(F)cc2)[nH]c1=O` gave S1P4 antag -13, S1P4 agonist 0, S1P3 antag -14, EP2 mod 75*, Pf gamet viab -26 and EP2 cAMP induct inactive.
Screening CC1(C)Cc2nnc3c4c(nnc(c24)C1)CC(C)(C)C3 returned PGE2 EP2 inh 10 and EP2 mod 12.
For C=CCn1c(-c2ccc(OC)cc2)nc2ccccc21 the results were S1P4 antag -3, PGE2 EP2 inh 9, S1P4 agonist 0, S1P3 antag -27 and EP2 mod 8.
Screening Cc1cccc(-n2c(CCc3ccccc3)nnc2SCC(=O)c2ccccc2)c1 returned S1P4 antag -11, PGE2 EP2 inh 8, S1P4 agonist 2, S1P3 antag 4, EP2 mod 64*, Pf gamet viab -16 and EP2 cAMP induct inactive.
